{"source": "the OligoGym collection", "data": [{"target": "NEFH", "assay": "pooled miR-30 sensor sort-seq; sequence = guide strand", "conditions": "shRNA", "values": [{"sequence": "TTTTTTCTTATCTTCAGCCTCT", "sensor-assay potency score (higher = more potent)": 0.587}, {"sequence": "TTGGCTTCTTCCTTCACTGGGG", "sensor-assay potency score (higher = more potent)": 0.0706}, {"sequence": "TTGGTGTCTTTTTTCTCCGGTG", "sensor-assay potency score (higher = more potent)": -0.602}, {"sequence": "TCTCTTGCTAACATATTGCTAA", "sensor-assay potency score (higher = more potent)": -0.697}]}, {"target": "NEIL1", "assay": "pooled miR-30 sensor sort-seq; sequence = guide strand", "conditions": "shRNA", "values": [{"sequence": "TTCTTTTTGCGGGACTTGCGCC", "sensor-assay potency score (higher = more potent)": -1.12}, {"sequence": "ATGTCAGCCTTGACCTTCCGGG", "sensor-assay potency score (higher = more potent)": -0.984}, {"sequence": "TGAGTGACATAGCTCCAGCAGG", "sensor-assay potency score (higher = more potent)": -1.15}, {"sequence": "TGGGATGTCAGCCTTGACCTTC", "sensor-assay potency score (higher = more potent)": -1.09}, {"sequence": "TCTTAGGAAGGTCTCTCTTTGC", "sensor-assay potency score (higher = more potent)": -1.22}, {"sequence": "TTGCAGTCCTCTTAGGAAGGTC", "sensor-assay potency score (higher = more potent)": -0.51}, {"sequence": "TGAACTGCTGGTACTCCTGCAA", "sensor-assay potency score (higher = more potent)": -0.0198}, {"sequence": "TCTGTCCTCAGGACTCAGCTGT", "sensor-assay potency score (higher = more potent)": -0.0425}, {"sequence": "TATCTTCTGGCTCAGGGTCAGC", "sensor-assay potency score (higher = more potent)": -1.69}, {"sequence": "TTGGTCCTTATCTTCTGGCTCA", "sensor-assay potency score (higher = more potent)": -0.526}, {"sequence": "TTTCGTAGCACACTCTCCCTGA", "sensor-assay potency score (higher = more potent)": 0.529}, {"sequence": "TACTCCTGCAAGACACAGGGCC", "sensor-assay potency score (higher = more potent)": -0.384}]}, {"target": "NEK11", "assay": "pooled miR-30 sensor sort-seq; sequence = guide strand", "conditions": "shRNA", "values": [{"sequence": "TAAGTCTCGATGAAGTATCCTC", "sensor-assay potency score (higher = more potent)": -0.275}, {"sequence": "TTTTCTGTACTTCTGACAGTGC", "sensor-assay potency score (higher = more potent)": -0.562}, {"sequence": "TACATCAACACTCAGCTGCTGA", "sensor-assay potency score (higher = more potent)": -0.0516}, {"sequence": "ATGGAGTACATCAACACTCAGC", "sensor-assay potency score (higher = more potent)": -1.37}, {"sequence": "TTCCTGAATTTTATCGTCCAGA", "sensor-assay potency score (higher = more potent)": -0.793}, {"sequence": "TTCGCTAGCATTCTGATGCCTT", "sensor-assay potency score (higher = more potent)": 0.204}, {"sequence": "TTTTGTTGAAGCACGTATCTTC", "sensor-assay potency score (higher = more potent)": 0.706}, {"sequence": "TTAGGTTCTGTAGCTGCTCATC", "sensor-assay potency score (higher = more potent)": -0.837}, {"sequence": "TTCTCTGGTCTTTCTAACGCTA", "sensor-assay potency score (higher = more potent)": -0.53}, {"sequence": "TTTGTGTCTAGAGAAGTGCAAC", "sensor-assay potency score (higher = more potent)": -1.07}, {"sequence": "TTAGAAGTCGAGAAACTCCAAA", "sensor-assay potency score (higher = more potent)": -0.797}, {"sequence": "TATATGAGCAGCCTCCTTCTGA", "sensor-assay potency score (higher = more potent)": -0.668}]}, {"target": "NEK7", "assay": "pooled miR-30 sensor sort-seq; sequence = guide strand", "conditions": "shRNA", "values": [{"sequence": "TTTTCATGTATTCTCTCTGGAG", "sensor-assay potency score (higher = more potent)": -0.779}, {"sequence": "TAAACATAGGTGACGTCTGGTC", "sensor-assay potency score (higher = more potent)": -1.09}, {"sequence": "TATATCTCTATGCATGACTCTT", "sensor-assay potency score (higher = more potent)": -0.469}, {"sequence": "TTGAGCTGAAAAACCGGCCAAG", "sensor-assay potency score (higher = more potent)": -1.05}, {"sequence": "TCTATCTTCTTACACAGTGAGT", "sensor-assay potency score (higher = more potent)": -1.04}, {"sequence": "TAAACTTCACTAAATTGTCCGC", "sensor-assay potency score (higher = more potent)": -0.329}, {"sequence": "TTAGCTGGTTTTATATCTCTAT", "sensor-assay potency score (higher = more potent)": -0.684}, {"sequence": "TAGTTCATTATCTTCAATGAAT", "sensor-assay potency score (higher = more potent)": -1.2}, {"sequence": "TTAAAATGCTTGATCATTCTGG", "sensor-assay potency score (higher = more potent)": 0.745}, {"sequence": "TAGGTCGCCAGCATCTGCTAGT", "sensor-assay potency score (higher = more potent)": -0.288}, {"sequence": "TAATGAACACATTAGCTGGTTT", "sensor-assay potency score (higher = more potent)": -0.362}, {"sequence": "TCTCATATAGTAGACAGCCAAG", "sensor-assay potency score (higher = more potent)": -1.88}]}]}
